Assay results reported in the supplement of paper PMC9794691.

The molecules below were run on PC9 (assay: area under confluence curve of compound monotherapy; compare to DMSO control AUC of the same experiment (AUC (confluence x time, arbitrary))). Conditions: 10 nM; DMSO control AUC in same experiment: 18385.
Description: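 compare to DMSO control AUC of the same experiment; Monotherapy arm of the osimertinib DTP screen: EGFR-mutant NSCLC cells were treated with the test compound alone at a fixed dose (highest dose with <50% inhibition of parental cells, or 1 uM), then switched to drug-free medium at the DTP stage. IncuCyte confluence was tracked and AUC computed in Prism. AUC scale depends on experiment duration, so each row carries the same-experiment DMSO control AUC (monotherapy activity = DMSO AUC minus monotherapy AUC). The monotherapy value is shared between screen formats.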

SMILES	area under confluence curve
Cc1nc(-c2nc(-c3ccc(OC(F)(F)F)cc3)no2)nn1Cc1cccc(N2CCC(S(C)(=O)=O)CC2)c1	18100

Same assay, conditions: 10 nM; DMSO control AUC in same experiment: 19076

SMILES	area under confluence curve
Cc1nc(-c2nc(-c3ccc(OC(F)(F)F)cc3)no2)nn1Cc1cccc(N2CCC(S(C)(=O)=O)CC2)c1	18900

Same assay, conditions: 10 nM; DMSO control AUC in same experiment: 21341

SMILES	area under confluence curve
CC(=O)Nc1cccc(-n2c(=O)n(C3CC3)c(=O)c3c(Nc4ccc(I)cc4F)n(C)c(=O)c(C)c32)c1 [Trametinib]	20400
Cn1cc(CNCC2CCN(c3ncc(C(=O)NO)cn3)CC2)c2ccccc21 [Quisinostat]	17400

Same assay, conditions: 10 nM; DMSO control AUC in same experiment: 27958

SMILES	area under confluence curve
Cn1cc(CNCC2CCN(c3ncc(C(=O)NO)cn3)CC2)c2ccccc21 [Quisinostat]	20800

Same assay, conditions: 10 nM; DMSO control AUC in same experiment: 30002

SMILES	area under confluence curve
Cn1cc(CNCC2CCN(c3ncc(C(=O)NO)cn3)CC2)c2ccccc21 [Quisinostat]	29800

Same assay, conditions: 10 nM; DMSO control AUC in same experiment: 49189

SMILES	area under confluence curve
CC(=O)Nc1cccc(-n2c(=O)n(C3CC3)c(=O)c3c(Nc4ccc(I)cc4F)n(C)c(=O)c(C)c32)c1 [Trametinib]	49600

Same assay, conditions: 30 nM; DMSO control AUC in same experiment: 27958

SMILES	area under confluence curve
Cc1nc(Nc2ncc(C(=O)Nc3c(C)cccc3Cl)s2)cc(N2CCN(CCO)CC2)n1 [Dasatinib]	22500

Same assay, conditions: 30 nM; DMSO control AUC in same experiment: 28243

SMILES	area under confluence curve
Cc1nc(Nc2ncc(C(=O)Nc3c(C)cccc3Cl)s2)cc(N2CCN(CCO)CC2)n1 [Dasatinib]	18100

Same assay, conditions: 100 nM; DMSO control AUC in same experiment: 21341

SMILES	area under confluence curve
C[C@@]1(C(=O)Nc2ccc(F)nc2)CCCN1c1nc(Nc2cc(C3CC3)n[nH]2)c2cccn2n1	20100

Same assay, conditions: 100 nM; DMSO control AUC in same experiment: 21913

SMILES	area under confluence curve
Nc1ccc(/C=C/C(=O)NCc2cc3cc(-c4ccc(C(=O)N5CCC(F)(F)CC5)cc4)cc(-c4ccc(F)cc4)c3o2)cn1	22800

Same assay, conditions: 100 nM; DMSO control AUC in same experiment: 28334

SMILES	area under confluence curve
CNC(=O)c1cccc(-c2ccc3c(N4CCOC[C@@H]4C)nc(N4CCOC[C@@H]4C)nc3n2)c1	24900

Same assay, conditions: 100 nM; DMSO control AUC in same experiment: 30580

SMILES	area under confluence curve
C[C@@]1(C(=O)Nc2ccc(F)nc2)CCCN1c1nc(Nc2cc(C3CC3)n[nH]2)c2cccn2n1	30100

Same assay, conditions: 100 nM; DMSO control AUC in same experiment: 31219

SMILES	area under confluence curve
COC[C@H]1Cn2cc(-c3nc(Nc4ccnn4C)ncc3C)nc2C(=O)N1Cc1ccc(F)c(F)c1	30900

Same assay, conditions: 100 nM; DMSO control AUC in same experiment: 44384

SMILES	area under confluence curve
O=C(NC[C@H](O)CN1CCc2ccccc2C1)c1ccnc(NC2CCC2)c1	43300
C/C=C/Cn1cc(-c2cc(OC)c(C(=O)N3CCOCC3)cc2OC)c2cc(C)[nH]c2c1=O	44600

Same assay, conditions: 100 nM; DMSO control AUC in same experiment: 49143

SMILES	area under confluence curve
C[C@@]1(C(=O)Nc2ccc(F)nc2)CCCN1c1nc(Nc2cc(C3CC3)n[nH]2)c2cccn2n1	48900

Same assay, conditions: 100 nM; DMSO control AUC in same experiment: 49189

SMILES	area under confluence curve
COC[C@H]1Cn2cc(-c3nc(Nc4ccnn4C)ncc3C)nc2C(=O)N1Cc1ccc(F)c(F)c1	46200

Same assay, conditions: 300 nM; DMSO control AUC in same experiment: 19507

SMILES	area under confluence curve
CN1CCN(CCOc2cc(OC3CCOCC3)c3c(Nc4c(Cl)ccc5c4OCO5)ncnc3c2)CC1 [Saracatinib]	16000

Same assay, conditions: 300 nM; DMSO control AUC in same experiment: 28243

SMILES	area under confluence curve
CN1CCN(CCOc2cc(OC3CCOCC3)c3c(Nc4c(Cl)ccc5c4OCO5)ncnc3c2)CC1 [Saracatinib]	24000

Same assay, conditions: 1000 nM; DMSO control AUC in same experiment: 20567

SMILES	area under confluence curve
Cc1nc(N2CCC3(CC2)CO[C@@H](C)[C@H]3N)c(CO)nc1-c1cccc(Cl)c1Cl	20500

Same assay, conditions: 1000 nM; DMSO control AUC in same experiment: 21594

SMILES	area under confluence curve
Cc1cc2cc(C(=O)c3cnn(-c4cnc(Oc5c(F)cccc5F)cc4C)c3N)[nH]c2cc1NS(C)(=O)=O	18400
O=C([C@@H](Cc1cccc(C(F)(F)F)c1)NS(=O)(=O)c1cc(F)c2c(c1)CCNC2)N1CCCC1	20800
COc1cc(CCc2cc(NC(=O)c3ccc(N4CC(C)NC(C)C4)cc3)n[nH]2)cc(OC)c1 (stereo not given)	20200

Same assay, conditions: 1000 nM; DMSO control AUC in same experiment: 21678

SMILES	area under confluence curve
Cc1nc(N2CCC3(CC2)CO[C@@H](C)[C@H]3N)c(CO)nc1-c1cccc(Cl)c1Cl	22100

Same assay, conditions: 1000 nM; DMSO control AUC in same experiment: 22064

SMILES	area under confluence curve
C[C@@H](Oc1cc(-c2cnn(C3CCNCC3)c2)cnc1N)c1c(Cl)ccc(F)c1Cl [Crizotinib]	21100
C[C@@H]1COCCN1c1cc(C2([S@](C)(=N)=O)CC2)nc(-c2cc[nH]c3nccc2-3)n1	21700

Same assay, conditions: 1000 nM; DMSO control AUC in same experiment: 26668

SMILES	area under confluence curve
COc1cc(CCc2cc(NC(=O)c3ccc(N4CC(C)NC(C)C4)cc3)n[nH]2)cc(OC)c1 (stereo not given)	28200

Same assay, conditions: 1000 nM; DMSO control AUC in same experiment: 27958

SMILES	area under confluence curve
CN1CCN(c2nc(C3=C(c4c[nH]c5ccccc45)C(=O)NC3=O)c3ccccc3n2)CC1 [Sotrastaurin]	27000

Same assay, conditions: 1000 nM; DMSO control AUC in same experiment: 28684

SMILES	area under confluence curve
COc1cc2nc(C)nc(N[C@H](C)c3cc(N)cc(C(F)(F)F)c3)c2cc1O[C@H]1CCOC1	28300

Same assay, conditions: 1000 nM; DMSO control AUC in same experiment: 29345

SMILES	area under confluence curve
Cc1cc(Nc2ncnc3ccc(NC4=NC(C)(C)CO4)cc23)ccc1Oc1ccn2ncnc2c1 [Tucatinib]	29400

Same assay, conditions: 1000 nM; DMSO control AUC in same experiment: 30002

SMILES	area under confluence curve
Cc1cc(Nc2ncnc3ccc(NC4=NC(C)(C)CO4)cc23)ccc1Oc1ccn2ncnc2c1 [Tucatinib]	30200

Same assay, conditions: 1000 nM; DMSO control AUC in same experiment: 30578

SMILES	area under confluence curve
Cc1[nH]nc(C(F)(F)F)c1Cc1sc2c(c1C(=O)N1C[C@](C)(O)CO1)c(=O)n(C)c(=O)n2C(C)C	30100

Same assay, conditions: 1000 nM; DMSO control AUC in same experiment: 30580

SMILES	area under confluence curve
CS(=O)(=O)N1CCN(Cc2cc3nc(-c4cccc5[nH]ncc45)nc(N4CCOCC4)c3s2)CC1	24700

Same assay, conditions: 1000 nM; DMSO control AUC in same experiment: 30604

SMILES	area under confluence curve
Cc1cc2ncnn2cc1Nc1ncc2c(n1)n(C1CCOCC1)c(=O)n2C	30500
C[C@@H]1COCCN1c1cc(C2([S@](C)(=N)=O)CC2)nc(-c2cc[nH]c3nccc2-3)n1	30800

Same assay, conditions: 1000 nM; DMSO control AUC in same experiment: 31239

SMILES	area under confluence curve
O=C(CCCCCCC(=O)Nc1ccccc1)NO [Vorinostat]	29400

Same assay, conditions: 1000 nM; DMSO control AUC in same experiment: 43316

SMILES	area under confluence curve
C[C@@H](c1ccc2nccn2c1)n1nnc2ncc(-c3cnn(C)c3)nc21 [Savolitinib]	43600

Same assay, conditions: 1000 nM; DMSO control AUC in same experiment: 45737

SMILES	area under confluence curve
Cc1onc(C(=O)N2CCN(C(c3ccc(Cl)cc3)c3ccc(Cl)cc3)CC2)c1[N+](=O)[O-]	46500

Same assay, conditions: 1000 nM; DMSO control AUC in same experiment: 48219

SMILES	area under confluence curve
O=C(CCCCCCC(=O)Nc1ccccc1)NO [Vorinostat]	47800
